About 770 (0.77%) of roughly 100,000 compounds were called active. The sample as a whole holds a higher share of actives than the screen did. A number with no mark means an inactive call. Rule as the data show it: active = inhibition above about 50%; inactive = the rest.
molecular target: Gag-Pol polyprotein (Human immunodeficiency virus type 1 group M subtype B (isolate HXB2)) (UniProt P04585); assay: RNase H inhibition, HIV 1 Gag Pol polyprotein, FRET biochemical assay, screening (AID 372); settings: HIV-1 RT RNase H, FRET RNA/DNA substrate fluorescence; at 10 µM; hits give high values

Row | Structure (SMILES) | inhibition
1 | Cc1ccc(N(CC(=O)NC2CCCCC2)S(=O)(=O)c2ccc(F)cc2)cc1 | 56% (active)
2 | O=C(/C=C/c1ccc(-c2ccccc2[N+](=O)[O-])o1)Nc1ccc(-c2nc3cc(Cl)ccc3o2)cc1 | 53% (active)
3 | CC(NC(=O)CN1C(=O)c2ccccc2C1=O)c1ccccc1 (stereo not drawn) | 3%
4 | Cc1nc(=O)c(-c2ccccc2)c(C)n1-c1ccc(C(=O)O)c(O)c1 | 0%
5 | COc1ccc(N2C(=O)/C(=C\c3cc(OC)ccc3O)SC2=S)cc1 | 22%
6 | CC(Oc1ccc(Br)cc1)C(=O)N/N=C/c1ccc(N(C)C)cc1 (stereo not drawn) | 8%
7 | COc1cc(/C=N/N2C(=O)C3C4C=CC(C4)C3C2=O)cc(I)c1OC (stereo not drawn) | 0%
8 | Cc1nonc1-c1cn2cc(Cl)ccc2n1 | 8%
9 | COc1ccc(OC)c(N2C(=O)NC(=O)C(=Cc3cccs3)C2=O)c1 | 1%
10 | O=C(CSc1nnnn1-c1ccccc1)Nc1ccc(C(=O)O)cc1 | 0%
11 | CCN(CC)c1ccc(NS(=O)(=O)c2ccc(Cl)cc2)cc1 | 28%
12 | COc1ccccc1CNC(=O)c1cccc(C)c1 | 2%
13 | Cc1ccccc1C(=O)Nc1ccc2c(c1)C(=O)c1ccccc1C2=O | 18%
14 | Cc1cc(/C=N/NC(N)=O)c(C)n1-c1cccc(Cl)c1 | 24%
15 | COc1ccc(S(=O)(=O)N2CCN(CCN3C(=O)c4cccc5cccc(c45)C3=O)CC2)cc1 | 15%
16 | Cc1nnc(SCC(=O)NC(C)c2ccccc2)[nH]c1=O (stereo not drawn) | 0%

Row | Structure (SMILES) | inhibition
17 | COc1ccc(OC)c(NC(=O)C(=O)NCc2ccncc2)c1 | 26%
18 | Cc1cccc(N2C(=O)/C(=C/C=C/c3ccco3)C(=O)NC2=S)c1 | 11%
19 | COc1nc(Nc2ccccc2)nc(NC(C)(C)C)n1 | 7%
20 | O=C1NC(=S)N(c2ccccc2)C(=O)/C1=C\C=C\c1ccccc1[N+](=O)[O-] | 16%
21 | COc1ccc(NC(=O)c2ccc(CN3CCN(c4ccccc4)CC3)cc2)cc1 | 9%
22 | O=C(COc1ccc(Br)cc1)Nc1ccc(-c2nc3cc(Cl)ccc3o2)cc1 | 59% (active)
23 | Cc1nnc(NC(=O)Cc2ccc(Br)cc2)s1 | 3%
24 | O=C1NC(=O)C(=Cc2cn(-c3ccccc3)nc2-c2ccc(Br)cc2)C(=O)N1 | 59% (active)
25 | CC(C)(C)c1ccc(Oc2ccc3noc4c3c2C(=O)c2ccccc2-4)cc1 | 50% (active)
26 | Cc1cc(-c2ccc(C)o2)c(C#N)c(SCC(=O)c2ccccc2)n1 | 1%
27 | O=C1C=CC(=NS(=O)(=O)c2cc(Cl)ccc2Cl)C=C1 | 46%
28 | O=C1NC(=O)N(c2ccc3c(c2)OCO3)C(=O)/C1=C/c1ccc(-c2cccc([N+](=O)[O-])c2)o1 | 0%
29 | COc1cc(NC(=S)NC(=O)c2cccc(F)c2)ccc1NC(=O)c1cc2ccccc2o1 | 58% (active)
30 | Cc1ccc(C(=O)Nc2sc3c(c2C(N)=O)CCCCCC3)cc1 | 32%
31 | COc1ccc(C(=O)Nc2ccc3oc(-c4ccc(OC)c(Cl)c4)nc3c2)cc1Cl | 30%

From PubChem BioAssay AID372 (MTDP, 2006)
